Measured potencies and affinities stand elsewhere.
Experiments:
Staphylococcus aureus = settings: Concentration 20 uM; ASSAY_TEST Inhibition of Bacterial Growth; detection method Absorption (OD600); MEDIA CAMHB; plate type 384well; NBS; CORNING #3640; time 18 hr
Escherichia coli = settings: Concentration 20 uM; ASSAY_TEST Inhibition of Bacterial Growth; detection method Absorption (OD600); MEDIA CAMHB; plate type 384well; NBS; CORNING #3640; time 18 hr

Row | SMILES | Inhibition (Staphylococcus aureus) [%] | Inhibition (Escherichia coli) [%]
1 | COC(=O)C1=C(C)NC(C)=C(C(=O)OC)C1c1ccccc1[N+](=O)[O-] [NIFEDIPINE] | 16.67 | 3.8
2 | CC[C@]1(O)CC[C@H]2[C@@H]3CCC4=CCCC[C@@H]4[C@H]3CC[C@@]21C [ETHYLESTRENOL] | -6.51 | 3.02
3 | O=C(O[C@@H]1Cc2c(O)cc(O)cc2O[C@@H]1c1cc(O)c(O)c(O)c1)c1cc(O)c(O)c(O)c1 [EPIGALOCATECHIN GALLATE] | 13.39 | 5.85
4 | Cc1ccc(-c2nc3ccc(C)cn3c2CC(=O)N(C)C)cc1.Cc1ccc(-c2nc3ccc(C)cn3c2CC(=O)N(C)C)cc1.O=C(O)C(O)C(O)C(=O)O [ZOLPIDEM TARTRATE] | 4.54 | -2.63
5 | CN1C(=O)CN=C(c2ccccc2)c2cc([N+](=O)[O-])ccc21 [NIMETAZEPAM] | 10.78 | 1.04
6 | CC(COc1ccccc1)N(CCCl)Cc1ccccc1.Cl (stereo not given) [PHENOXYBENZAMINE HYDROCHLORIDE] | 12.58 | 3.59
7 | C=C(C)[C@@H]1[C@H]2OC(=O)[C@@H]1[C@]1(O)C[C@H]3O[C@]34C(=O)O[C@H]2[C@]14C.CC(C)(O)[C@@H]1[C@H]2OC(=O)[C@@H]1[C@]1(O)C[C@H]3O[C@]34C(=O)O[C@H]2[C@]14C | 10.5 | 5.19
8 | CCC1(c2ccc(N)cc2)CCC(=O)NC1=O (stereo not given) [AMINOGLUTETHIMIDE] | -4.21 | 2.02
9 | C[N+]1(CCC(C(N)=O)(c2ccccc2)c2ccccc2)CCCCC1.[Br-] [FENPIVERINIUM BROMIDE] | 4.81 | -0.64
10 | C[C@]12CC[C@H](O)CC1=CC[C@@H]1[C@@H]2CC[C@]2(C)C(=O)CC[C@@H]12 [PRASTERONE] | 13.56 | 2.6
11 | CNS(=O)(=O)Cc1ccc2[nH]cc(CCN(C)C)c2c1.O=C(O)CCC(=O)O [SUMATRIPTAN SUCCINATE] | 12.49 | 0.9
12 | Cc1c(O)c(=O)ccn1C [DEFERIPRONE] | 9.56 | -6.38
13 | C#CCN(C)[C@H](C)Cc1ccccc1.Cl [SELEGILINE HYDROCHLORIDE] | -22.3 | 3.38
14 | COc1ccc(C(CN(C)C)C2(O)CCCCC2)cc1.Cl (stereo not given) [VENLAFAXINE HYDROCHLORIDE] | 5.17 | 7.16
15 | Cl.Cl.OCCN1CCN(CCCN2c3ccccc3Sc3ccc(C(F)(F)F)cc32)CC1 [FLUPHENAZINE HYDROCHLORIDE] | 12.42 | -6.08
16 | CN1CCN2c3ncccc3Cc3ccccc3C2C1 (stereo not given) [MIRTAZAPINE] | -16.68 | -1.97
17 | Br.COc1ccc2c(c1)[C@]13CCCC[C@@H]1[C@H](C2)N(C)CC3.O [DEXTROMETHORPHAN HYDROBROMIDE] | 17.11 | 4.79
18 | Br.Br.CN1CC[C@]2(c3cccc(O)c3)Cc3nc4ccccc4cc3C[C@H]2C1.O | 5.38 | 1.66
19 | CN(C)CCc1c[nH]c2ccc(Cn3cncn3)cc12.O=C(O)c1ccccc1 [RIZATRIPTAN BENZOATE] | 12.43 | -5.47
20 | O=C(O)C(Cl)Cl [DICHLOROACETIC ACID] | 11.87 | 3.62
21 | CN1CC[C@@]23CCCC[C@@H]2[C@@H]1Cc1ccc(O)cc13.O=C(O)C(O)C(O)C(=O)O | 4.84 | 6.67
22 | C[C@]12CCC(=O)C=C1CC[C@@H]1[C@@H]2CC[C@@]2(C)[C@H]1CC[C@]2(C)O [METHYLTESTOSTERONE] | 7.28 | 3.56
23 | Cl.Oc1ccc2c3c1OC1C(O)CC[C@@]4(O)[C@@H](C2)N(CC2CCC2)CC[C@]314 (stereo not given in full) | 18.7 | -2.31
24 | C[C@H](CCC(=O)O)[C@H]1CC[C@H]2[C@@H]3[C@@H](O)C[C@@H]4C[C@H](O)CC[C@]4(C)[C@H]3CC[C@]12C [URSODIOL] | 5.15 | 2.26
25 | CC(C)NCC(O)c1ccc(O)c(O)c1.Cl (stereo not given) [ISOPROTERENOL HYDROCHLORIDE] | 7.54 | -1.63

Reference: ChEMBL document CHEMBL4513141, “CO-ADD screening of NIH (USA) - Clinical Collection” (2021)
